These results are taken from the supplement of paper PMC9254222.

The full ranking holds about 1,100 compounds; the median of “Renilla luciferase signal (cell health) relative to plate median” is about 0.97, and the highest 2% start at about 1.6. Many of the other results were omitted from the sample, so the highest values are more common in it than they were.

The test system of the test is HEK293T (UBE3A T485A transfected, BAR Wnt reporter). Kind of test: Renilla luciferase signal (cell health) relative to plate median (fold (linear ratio)); higher = higher Renilla signal. The following applies: 24 h. In outline:
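HEK293T cells were grown in DMEM with 10% FBS at 37°C and 5% CO2, at 4500 cells/well in white 384-well plates. They were transfected with a BAR firefly luciferase Wnt reporter, TK-Renilla and an expression plasmid using Fugene 6. Four hours later, robots dosed the chemicals at 0.01–100 uM for 24 h, followed by Dual-Glo luciferase readout. Wnt activity (firefly/Renilla ratio) and cell health (raw Renilla) were median-centred per plate, averaged over four biological replicates.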

Turning to `ClC1=C(Cl)C2(Cl)C3C4CC(C5OC45)C3C1(Cl)C2(Cl)Cl` (stereo not drawn) [Endrin], the Renilla luciferase signal is 0.878 (concentration: 0.1 uM), 0.941 (concentration: 1 uM), 0.842 (concentration: 10 uM) and 0.349 (concentration: 100 uM).
Take `ClC1=C(Cl)C2(Cl)C3C4CC(C5OC45)C3C1(Cl)C2(Cl)Cl` (stereo not drawn) [Dieldrin]: the Renilla luciferase signal worked out at 1.01 (concentration: 0.1 uM), 0.977 (concentration: 1 uM), 1.07 (concentration: 10 uM) and 0.829 (concentration: 100 uM).
In the case of `CCCCOC(=O)c1ccccc1C(=O)OCCCC` [Dibutyl phthalate], the Renilla luciferase signal (concentration: 0.01 uM) worked out at 1.02; the Renilla luciferase signal (concentration: 0.1 uM) was 1.04; the Renilla luciferase signal (concentration: 1 uM) worked out at 1.02; the Renilla luciferase signal (concentration: 10 uM) turned out to be 1.03; the Renilla luciferase signal (concentration: 100 uM) was 0.11.
With `CC(C)C1(C)N=C(c2nc3ccccc3cc2C(=O)O)NC1=O` (stereo not drawn) [Imazaquin], the Renilla luciferase signal is, setting by setting: (concentration: 0.01 uM) 1.09; (concentration: 0.1 uM) 1.09; (concentration: 1 uM) 1.07; (concentration: 10 uM) 1.06; (concentration: 100 uM) 1.38.
Consider `Oc1cc(Cl)ccc1Oc1ccc(Cl)cc1Cl` [Triclosan], for which the Renilla luciferase signal by setting is: (concentration: 0.01 uM) 0.941; (concentration: 0.1 uM) 0.922; (concentration: 1 uM) 0.956; (concentration: 10 uM) 0.911; (concentration: 100 uM) 0.083.
For the compound `Nc1c(Cl)c(F)nc(OCC(=O)O)c1Cl` [Fluroxypyr], the Renilla luciferase signal reads like this: (concentration: 0.01 uM) 1.01; (concentration: 0.1 uM) 1.05; (concentration: 1 uM) 0.92; (concentration: 10 uM) 1.02; (concentration: 100 uM) 1.09.
Consider `Cc1cc(O)ccc1Cl` [4-Chloro-3-methylphenol], for which the Renilla luciferase signal reads like this: (concentration: 0.1 uM) 0.999; (concentration: 1 uM) 1.09; (concentration: 10 uM) 0.977; (concentration: 100 uM) 1.06.
Turning to `CNc1cnn(-c2cccc(C(F)(F)F)c2)c(=O)c1Cl` [Norflurazon], the Renilla luciferase signal was found to be 1.06 (concentration: 0.01 uM); 0.78 (concentration: 0.1 uM); 0.77 (concentration: 1 uM); 0.879 (concentration: 10 uM); 1.28 (concentration: 100 uM).
Regarding `CC(C)[C@H](C(=O)O[C@H](C#N)c1cccc(Oc2ccccc2)c1)c1ccc(Cl)cc1` [Esfenvalerate], the Renilla luciferase signal runs as follows: (concentration: 0.01 uM) 0.932; (concentration: 0.1 uM) 0.969; (concentration: 1 uM) 0.846; (concentration: 10 uM) 0.908; (concentration: 100 uM) 0.397.
`COc1cccc(C(=O)NN(C(=O)c2cc(C)cc(C)c2)C(C)(C)C)c1C` [Methoxyfenozide]: the Renilla luciferase signal (concentration: 0.01 uM) stood at 1.37; the Renilla luciferase signal (concentration: 0.1 uM) is 1.1; the Renilla luciferase signal (concentration: 1 uM) was 1.05; the Renilla luciferase signal (concentration: 10 uM) stood at 1.04; the Renilla luciferase signal (concentration: 100 uM) turned out to be 0.685.
For the compound `CCOC(=O)C(C)OC(=O)c1cc(Oc2ccc(C(F)(F)F)cc2Cl)ccc1[N+](=O)[O-]` (stereo not drawn) [Lactofen], the Renilla luciferase signal is, setting by setting: (concentration: 0.01 uM) 0.928; (concentration: 0.1 uM) 0.611; (concentration: 1 uM) 0.876; (concentration: 10 uM) 0.801; (concentration: 100 uM) 0.32.
Taken in the same sequence, the figures for `N#CN` [Cyanamide] were 0.837, 0.715, 0.775, 0.84 and 1.25.
Take `O=C(N[C@H](c1ccccc1)[C@@H]1CN2CCC1CC2)c1c(Cl)ccc(C(F)(F)F)c1Cl`: the Renilla luciferase signal reads like this: (concentration: 0.1 uM) 0.771; (concentration: 1 uM) 0.687; (concentration: 10 uM) 0.344; (concentration: 100 uM) 0.143.
On to `C=CC1(C)OC(=O)N(c2cc(Cl)cc(Cl)c2)C1=O` (stereo not drawn) [Vinclozolin], for which the Renilla luciferase signal runs as follows: (concentration: 0.01 uM) 1.03; (concentration: 0.1 uM) 0.904; (concentration: 1 uM) 1.09; (concentration: 10 uM) 1.28; (concentration: 100 uM) 2.37.
The corresponding values for `CCOP(=S)(OCC)Oc1ccc([N+](=O)[O-])cc1` [Parathion] are 1.03, 1.13, 1.04, 1.11 and 1.36.
For the compound `CCC(C)(NC(=O)c1cc(Cl)c(C)c(Cl)c1)C(=O)CCl` (stereo not drawn) [Zoxamide], the Renilla luciferase signal was determined as 1.25 (concentration: 0.01 uM); 1.05 (concentration: 0.1 uM); 0.961 (concentration: 1 uM); 0.117 (concentration: 10 uM); 0.0244 (concentration: 100 uM).
For `Brc1ccc(Oc2ccccc2)cc1` [p-Bromodiphenyl ether], the Renilla luciferase signal (concentration: 0.1 uM) came out at 0.896, the Renilla luciferase signal (concentration: 1 uM) is 0.914, the Renilla luciferase signal (concentration: 10 uM) is 0.837 and the Renilla luciferase signal (concentration: 100 uM) is 0.987.
Consider `COP(=O)(OC)O/C(C)=C/C(=O)N(C)C` [Dicrotophos], for which the Renilla luciferase signal by setting is: (concentration: 0.01 uM) 1.19; (concentration: 0.1 uM) 1.16; (concentration: 1 uM) 0.994; (concentration: 10 uM) 1.09; (concentration: 100 uM) 1.78.
`CNC(=O)CSP(=S)(OC)OC` [Dimethoate]: the Renilla luciferase signal runs as follows: (concentration: 0.01 uM) 1.22; (concentration: 0.1 uM) 0.985; (concentration: 1 uM) 0.987; (concentration: 10 uM) 1.12; (concentration: 100 uM) 1.67.
Consider `Nc1c(Cl)cc([N+](=O)[O-])cc1Cl` [Dicloran], for which the Renilla luciferase signal is 0.651 (concentration: 0.01 uM); 0.765 (concentration: 0.1 uM); 0.894 (concentration: 1 uM); 0.77 (concentration: 10 uM); 0.167 (concentration: 100 uM).
For the compound `CCC(C)Nc1c([N+](=O)[O-])cc(C(C)(C)C)cc1[N+](=O)[O-]` (stereo not drawn) [Butralin], the Renilla luciferase signal by setting is: (concentration: 0.01 uM) 0.921; (concentration: 0.1 uM) 1.06; (concentration: 1 uM) 0.989; (concentration: 10 uM) 1.04; (concentration: 100 uM) 1.94.
In the case of `CC(Oc1cccc(Cl)c1)C(=O)O` (stereo not drawn) [Cloprop], the Renilla luciferase signal (concentration: 0.01 uM) was 0.924; the Renilla luciferase signal (concentration: 0.1 uM) is 0.701; the Renilla luciferase signal (concentration: 1 uM) came out at 0.814; the Renilla luciferase signal (concentration: 10 uM) was 1.01; the Renilla luciferase signal (concentration: 100 uM) turned out to be 2.51.
For the compound `C1=Cc2cccc3cccc1c23` [Acenaphthylene], the Renilla luciferase signal by setting is: (concentration: 0.1 uM) 0.739; (concentration: 1 uM) 0.666; (concentration: 10 uM) 0.684; (concentration: 100 uM) 0.683.
As for `OCCOc1ccccc1` [2-Phenoxyethanol], the Renilla luciferase signal (concentration: 0.01 uM) came out at 0.629; the Renilla luciferase signal (concentration: 0.1 uM) was determined as 0.856; the Renilla luciferase signal (concentration: 1 uM) is 0.906; the Renilla luciferase signal (concentration: 10 uM) turned out to be 0.983; the Renilla luciferase signal (concentration: 100 uM) was 1.74.
With `Clc1ccccc1Cl` [1,2-Dichlorobenzene], the Renilla luciferase signal reads like this: (concentration: 0.1 uM) 1.14; (concentration: 1 uM) 0.945; (concentration: 10 uM) 1.05; (concentration: 100 uM) 1.27.
